Assay results from PubChem BioAssay AID492960 (National Center for Advancing Translational Sciences (NCATS), 2010).
Inconclusive results are not listed. Calls of active or inactive are those of the source. Calls follow the shape of the dose curve; as a rule, active = well fitted curve in the direction sought with a large enough effect; inconclusive = small, poorly fitted or top-dose-only effect, or effect the other way, or another doubt; inactive = no such curve, though single readings can be large or run the other way.

Test: Secondary Assay for lipid storage modulators: HepG2 cell LDSA assay for probe SAR
Conditions: HepG2 lipid droplet BODIPY, laser-scanning cytometry, 18-24 h; series mostly up to 46.1 µM; activity, negative = less lipid: at the top concentration
Source text: NIH Molecular Libraries Probe Production Centers Network [MLPCN] NIH Chemical Genomics Center [NCGC] MLPCN Grant: 1 R03 MH085686-01 Assay Submitter (PI): Beller, Mathias; Max-Planck-Institut fur Biophysikalische Chemie NCGC Assay Overview: Storing lipids as a reservoir for energy or the anabolism of elementary metabolites is a common feature of probably all cells and is conserved from bacteria to humans. The universal cellular lipid storage organelle is the so-called lipid storage droplet (LD). Although ubiquitous, LDs share a simple structure composed of a hydrophobic core that harbors the storage lipids, which is shielded by a droplet-specific phospholipid monolayer to which proteins are attached. The current model of LD biogenesis involves an incorporation of the lipid core into the membrane leaflets of the endoplasmic reticulum (ER) followed by a subsequent budding-like maturation of a LD, which ultimately pinches off. Once released, LD volume can increase by localized lipogenesis or fusion of existing droplet. Storage lipids are re-mobilized enzymatically by lipase activity. Lipase regulation in the adipocyte is heavily studied and involves multiple components including catecholamine signaling, the LD-associated proteins Perilipin and comparative gene identification (CGI-58) and at least two lipases named hormone sensitive lipase (HSL) and adipocyte triglyceride lipase (ATGL). LD regulation outside of the adipocyte is poorly understood and only few components are known. However, there is an urgent need to learn more about ectopic fat depots as mislocalized storage of lipids, for example in the liver or muscle, is an eminent health problem associated with insulin resistance or the metabolic syndrome.
NCGC Assay Protocol Summary: The assay was performed with HepG2 cells, using an oleic acid feeding protocol similar to the S3 assay. We dispensed 4 uL of cells to give 700 cells/well into Greiner bio-one 1,536-well plates (black walled, clear bottom). Triacsin C (Sigma-Aldrich T-4540), an inhibitor of long-chain fatty acyl CoA synthetase that blocks synthesis of triglycerides, was used as a positive control for lipid under-storage using a final concentration of 20 uM. The orexin antagonist, SB408124 - previously identified to stimulate lipid over-storage, was used as a positive control for lipid over-storage using a final concentration of 20 uM. A total of 23 nL of compound solution of different concentrations were transferred to the assay plates using a Kalypsys pin tool equipped with a 1,536-pin array containing 10-nL slotted pins (FP1S10, 0.457-mm diameter, 50.8 mm long; V&P Scientific). One microliter of oleic acid was added (400 uM final concentration), and the plate was lidded with stainless steel rubber gasket lined lids containing pinholes. After 18-24 h incubation at […] and 95% humidity, 4 uL of the dyes BODIPY 493/503 (Molecular Probes) and the Cell Tracker Red CMTPX dye (Molecular Probes) were added to the wells to stain lipid droplets and enumerate cell number, respectively. Fluorescence was detected by excitation of the fluorophores with a 488-nm laser on an Acumen Explorer (TTP Lab Tech). The total intensity in channel 2 (500-530 nm) reflected lipid droplet accumulation. Cells were detected using channel 3 (575-640 nm) with 5-um width and 100-um depth filters. The ratio of the number of objects in PMT channel 2 over the number of objects in PMT channel 3 was also calculated. […]

Compound	Potency	activity, negative = less lipid
CCC/C=C/C/C=C/C=C/C=N/NN=O	396 nM (active)	
CCOc1ccc(CCNC(=O)c2ccc(C(=O)c3ccccc3)cc2)cc1OCC		15.6% (inactive)
CCOc1ccc(CCNC(=O)c2ccccc2)cc1OCC		-5.19% (inactive)
CCOc1ccc(CCNC(=O)c2ccc(Oc3ccccc3)cc2)cc1OCC		33.8% (inactive)
CCOC(=O)C1CCN(C(=O)C2(NC(=O)Nc3ccccc3Cl)CCCC2)CC1		32.5% (inactive)
